# Hits are enriched below; roughly 0.43% of the tested compounds scored in any of these assays.
# PKA-R1A act: PKA-R1A complex activation. P00514+P68181. PKA-R1A dissociation, Cy5-IP20 fluorescence polarization; scaled: DMSO 0%, 113 µM cGMP 100%. activation, % at 11.4 µM. hit rate 0.083% among 340,000;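 active means percent activation above the mean of all tested compounds plus 3 SD, cut at about 19% in these data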;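 further: higher means more PKAc released from R1A so a rise in polarization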
# PKA-R2B act: PKA-R2B complex activation. P22694+P31323. PKA-R2B holoenzyme dissociation, Cy5-IP20 fluorescence polarization; R2B truncated from residue 108, S112A mutant; 0% DMSO only, 100% 113 µM cGMP. activation, % at 11.4 µM. hit rate 0.079% among 340,000;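 active means activation above a cutoff set at the mean over all compounds plus 3 SD, cut at about 18% in these data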;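 further: higher means more holoenzyme dissociation and a rise in polarization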
# HDAC3 inhib: inhibitors of human histone deacetylase 3; O15379; recombinant HDAC3, fluorogenic peptide/trypsin coupled, fluorescence; hit rate 0.15% among 320,000; inhibition, % at 8.3 µM; in the data active means inhibition above about 26%, passing the limit was not always enough; inconclusive means no clear call, values can overlap the other calls
# Rtt109 HAT inh: blocks Candida albicans Rtt109/Vps75 acetyltransferase activity; purified Rtt109/Vps75, ThioGlo CoA-SH fluorescence, 4 h; inhibition, % at 34.9 µM; hit rate 0.16% among 330,000; Q5AAJ8;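 active means inhibition of at least 50% in every replicate; inconclusive means best replicate reaches 50% inhibition but some replicates fall short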
# R1A FP artifact: counter-screen for PKA-R1A activators: fluorescence polarization artifacts | shares compounds with PKA-R1A act | Cy5-IP20 peptide alone, fluorescence polarization artifact counterscreen | activation, % at 11.4 µM | hit rate 7% among 280;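 active means mean activation over triplicate runs exceeds the adjusted cutoff derived for the parent primary screen, cut at about 19% in these data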;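 further: no PKA protein present so any polarization rise reflects compound interference; 0% = tracer peptide mix alone and 100% = mix with added PKA catalytic subunit; higher means stronger polarization artifact and likely false positive in parent screen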
# PKA-R1A act conf: PKA-R1A complex activation, confirmation; AID 504800; hit rate 9% among 280; Cy5-IP20 fluorescence polarization, PKA-R1A holoenzyme dissociation; shares compounds with PKA-R1A act; activation, % at 11.4 µM;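 active means mean activation over replicate wells exceeds the adjusted hit threshold taken from the earlier primary screen, cut at about 20% in these data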;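 further: 0% = holoenzyme mix with DMSO only and 100% = cGMP-activated control wells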
# Target sequence (P00514 whole entry, looked up): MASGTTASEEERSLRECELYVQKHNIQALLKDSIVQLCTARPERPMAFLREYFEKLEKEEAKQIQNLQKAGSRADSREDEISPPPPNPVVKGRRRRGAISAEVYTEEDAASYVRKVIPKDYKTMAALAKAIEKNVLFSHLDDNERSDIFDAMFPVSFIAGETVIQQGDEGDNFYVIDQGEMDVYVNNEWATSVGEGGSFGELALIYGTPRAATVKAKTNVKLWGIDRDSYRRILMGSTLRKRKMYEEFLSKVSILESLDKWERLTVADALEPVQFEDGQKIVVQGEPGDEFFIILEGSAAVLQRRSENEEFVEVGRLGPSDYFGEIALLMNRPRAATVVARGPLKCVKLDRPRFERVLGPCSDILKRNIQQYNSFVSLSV
# Starred values were filed as active, the others as inactive; ? = inconclusive; . = no result shown.
SMILES,PKA-R1A act,PKA-R2B act,HDAC3 inhib,Rtt109 HAT inh,R1A FP artifact,PKA-R1A act conf
O=C(CN1C(=O)c2cccnc2C1=O)c1ccccc1,20*,10,-1,3,-1,-2
CCOC(=O)N1CCC(NC(=O)CCC(=O)N2CCOc3ccc(Cl)cc32)CC1,21*,1,-2,-6,5,1
COc1cc2[nH]c(=O)c(C(=O)NCc3ccc(C)cc3)c(O)c2cc1OC,4,2,.,.,.,.
Cc1cc(NC(=O)c2ccc(Br)o2)ccc1NC(=O)c1ccco1,19*,-1,6,-6,2,4
O=C(CNc1ccccc1)N/N=C/c1ccc([N+](=O)[O-])cc1,22*,-11,3,.,-2,3
CC(C)C(NC(=O)OCc1ccccc1)C(=O)NC(Cc1ccc(O)cc1)C(=O)O (stereo not drawn),-1,-5,-5,-16,.,.
CCCCOc1ccc(C(=O)Nn2c(-c3cccs3)nc3ccccc3c2=O)cc1,19*,6,-6,-20,2,4
CC(C)[C@H](NC(N)=O)C(=O)Nc1cccc(S(=O)(=O)N2CCOCC2)c1,20*,-6,7,0,2,-1
CCOc1ccc(S(=O)(=O)N2CCN(C(=O)C3CCC3)CC2)cc1,-3,2,-1,4,.,.
O=C(C1=C(O)C(=O)N(Cc2ccco2)C1c1cccc(O)c1)c1ccco1 (stereo not drawn),20*,2,2,9,-1,-1
O=C(COC(=O)CSc1ccc(Cl)cc1)Nc1ccc2[nH]c(=O)[nH]c2c1,-6,-12,3,2,.,.
Clc1ccc(N=c2ssnc2Cl)cc1,-5,0,14,8,.,.
O=C(NNS(=O)(=O)c1ccc(Cl)cc1)c1cc(-c2ccccc2)nc2ccccc12,-8,-11,0,-2,.,.
O=C1Nc2c(c(=O)[nH]c(=O)n2-c2ccc(F)cc2)C1(NS(=O)(=O)c1ccccc1)C(F)(F)F (stereo not drawn),-6,-8,-1,-2,.,.
CC(NC(=O)Cc1ccccc1)c1ccccc1 (stereo not drawn),19*,11,-1,-2,3,1
CC1(C)CC(=O)C2=C(C1)NC(SCC(=O)Nc1ccccc1)=C(C#N)C21CCCCC1,5,8,10,1,.,.
COC(=O)c1c(C)cc(OC(C)=O)c(C)c1OC(C)=O,20*,8,1,1,4,4
O=c1c2ccccc2c(-c2ccccc2)nn1-c1ccc(Cl)c(Cl)c1,3,-1,-1,-6,.,.
CC(C)C(=O)NNC(=O)c1cc2sccc2s1,23*,-2,1,1,-1,2
COc1ccc(S(=O)(=O)Nc2c(C)cccc2C)cc1-n1cnnn1,19*,4,0,-1,7,6
C=CCOc1cccc(/C=N/NC(=O)CN2CCCCC2)c1,-8,2,8,0,.,.
Cc1ccc(C(=O)CCC(=O)Nc2cccc(C(F)(F)F)c2)cc1,-11,0,-1,6,.,.
Cc1cc(S(=O)(=O)Nc2ccc(C(=O)NCCN3CCOCC3)cc2)ccc1F,0,-3,.,.,.,.
Nc1nnnn1/N=C/c1ccccn1,21*,-3,3,-8,0,5
CN(CC(=O)Nc1ccc(Cl)cc1)C(=O)c1cccc(S(=O)(=O)N2CCN(Cc3ccccc3)CC2)c1,-2,3,7,-6,.,.
SMILES,PKA-R1A act,PKA-R2B act,HDAC3 inhib,Rtt109 HAT inh,R1A FP artifact,PKA-R1A act conf
CC(C)CCOc1ccc(C(=O)N2CCCC2C(=O)O)cc1 (stereo not drawn),20*,-2,6,1,3,2
CCN(CC)c1ccc(/C=C(/C#N)c2nc3ccccc3[nH]2)c(OC(C)C)c1,-11,-10,-5,-6,.,.
COc1ccc(S(=O)(=O)NC2CC2)cc1-n1cnnn1,.,.,1,-1,.,.
Cc1ccc2cc3c(N)c(C(=O)N4CCOCC4)sc3nc2c1,19*,3,3,11,5,1
O=C(O)C(=Cc1cccc([N+](=O)[O-])c1)c1ccc(Cl)cc1,-2,0,.,-2,.,.
O=c1[nH]c2ccccc2c(O)c1-[n+]1ccccc1,4,-13,-3,-1,.,.
CC(NC(=O)NCCCn1ccnc1)(C(F)(F)F)C(F)(F)F,21*,-4,-4,1,0,2
CC1(C)Cc2ccccc2C(N/N=C/c2ccc(Cl)cc2)=N1,-8,-3,9,4,.,.
O=C(Nc1ccc(F)cc1F)c1ccco1,24*,6,4,5,3,6
COc1ccc2[nH]c(=O)c(CN(C(=O)c3ccccn3)c3ccccc3)cc2c1,20*,-2,7,-16,1,-1
Cc1ccc(N2C(S)=C(C#N)C(=O)NC2c2cccs2)cc1 (stereo not drawn),0,0,11,?,.,.
CC(=O)Nc1ccc(NS(=O)(=O)c2cn(C)c(=O)n(C)c2=O)cc1,20*,8,.,2,3,-1
COc1cccc(/C=N/NC(=O)CCc2ccccc2)c1,23*,-5,-1,-3,5,2
CC(O)CNC(=O)Cc1cc(=O)[nH]c(=O)[nH]1 (stereo not drawn),1,-1,-1,-3,.,.
CC(=O)c1ccc(N2CCC(C)CC2)c(F)c1,20*,12,-2,1,-1,1
COC(=O)c1c(NC(=S)Nc2ccccc2Cl)sc(C)c1C,21*,-9,-1,-21,0,0
CC1(C)c2ccccc2-n2c1cc1oc(=O)cc(O)c1c2=O,-3,-7,1,-1,.,.
Cc1ccc(N=Nc2c(=O)[nH]n3c(C)cc(C)nc23)cc1,23*,3,13,11,6,6
CC(C)C(=O)Nc1c2c(nc3c1CCC3)CCCC2,24*,5,-2,6,3,0
COc1cc(C2NC(=O)NC(C)=C2[N+](=O)[O-])cc(OC)c1OC (stereo not drawn),-10,-3,4,-3,.,.
O=C(Nc1ccc(F)cc1)c1cccc2c1C(=O)N(CC1CCCO1)C2 (stereo not drawn),0,-18,-3,5,.,.
COc1ccc(C2C(C(N)=O)=C(C)Nc3nc(CCCO)nn32)cc1OC (stereo not drawn),5,-1,2,0,.,.
COc1ccc(NC(=O)CSc2nnnn2-c2ccc(OC)cc2)cc1,-4,-6,-3,1,.,.
O=C(Cn1cnc2ccccc2c1=O)Nc1ccc(S(=O)(=O)N2CCOCC2)cc1,19*,2,4,-2,0,3
CCC(C(=O)OCC(=O)N1C(C)CCCC1C)c1ccccc1 (stereo not drawn),2,6,1,0,.,.
COc1ccc(S(=O)(=O)n2nc(OC(=O)c3ccncc3)cc2N)cc1,-6,9,-4,2,.,.

# Screening data deposited in PubChem by several laboratories.
